# In PubChem BioAssay (NCI):
# The panel holds about 83,000 compounds, 20% with a hit somewhere; the sample as a whole holds those more often.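 Note: values are percent growth. 100 is the growth of untreated cells, values between 100 and 0 indicate rising inhibition; between -100 and 0 indicates cell death.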 Active and inactive are the calls of the source. How the source made its calls: active means growth percent below 10; inactive means the rest.
# System: HL-60(TB) leukemia
# Test: NCI-60 one-dose screen, 48 h (100 = growth as untreated, 0 = no growth, -100 = all killed)
# Conditions: 10 µM unless noted
row,SMILES,growth
1,CCOC(=O)C(NC(=O)C(Cl)Cl)C(O)c1ccccc1 (stereo not given),113% (inactive)
2,Clc1ccc(Sc2nc(NC3CC3)nc(Sc3ccc(Cl)cc3)n2)cc1,60.9% (inactive)
3,O=C1CCCC1[n+]1ccccc1 (stereo not given),88.1% (inactive)
4,NC(=NCCCOc1ccc(Cl)cc1)Nc1ccc(Cl)cc1,95.3% (inactive)
5,COc1ccc2c(O)c(/C=C3\N=Nc4nc(C)ccc43)oc2c1CC1CCNCC1,94.3% (inactive)
6,CCCCOc1nc2ccc(Cl)cc2cc1/C=C/C(=O)/C=C/c1ccc(Cl)cc1,61.2% (inactive)
7,COc1ccc(/C=N/OCC(O)CNCc2ccccc2)cc1OC1CCCC1 (stereo not given),105% (inactive)
8,O=C(O)c1ccc2c3ccc(C(=O)O)c4c(C(=O)O)ccc(c5ccc(C(=O)O)c1c25)c43,111% (inactive)
9,O=[N+]([O-])c1cc2ncccc2c2ncccc12,88.1% (inactive)
10,Cc1ccccc1-c1nc(C(Cl)Cl)nc2cc(-c3ccccc3)nn12,92% (inactive)
11,O=C1/C(=C/c2ccc([N+](=O)[O-])s2)Oc2ccc(Br)cc21,-22.3% (active)
12,CC1(C)c2[nH]c3ccccc3c2C[C@]2(C)[C@H]3C(=O)C=C4[C@@H]5C[C@@](C)(C(N)=O)CC[C@]5(C)CC[C@@]4(C)[C@]3(C)CC[C@@H]12,59.9% (inactive)
13,COc1ccc(C2=NN(C(=O)c3ccc(S(C)(=O)=O)cc3)C(c3ccc(OC)c(OC)c3)C2)c(OC)c1 (stereo not given),69% (inactive)
14,COc1ccc(-c2cc(-c3ccc(Cl)cc3)nc(SCCCC(=O)NO)n2)cc1OC,-32.4% (active)
15,CC(C)Sc1nc(NNC(N)=S)c(C#N)c(-c2ccc(F)cc2)n1,94.9% (inactive)
16,O=c1oc2c(cnc3ccccc32)cc1-c1cccc(Cl)c1,102% (inactive)
17,COc1cc(NCCN(CC(C)C)CC(C)C)c2ncc(C)cc2c1,88.2% (inactive)
18,OC(c1cc(C23CC4CC(CC(C4)C2)C3)nc2c(Cl)cc(Cl)cc12)C1CCCCN1 (stereo not given),-47.7% (active)
19,CC[C@H](Nc1nc(N)nc(C)c1C#N)c1nc2cccc(CN(C)c3ncc(C(=O)NO)cn3)c2c(=O)n1-c1ccccc1,0.763% (active)
20,Nc1nc2ccccc2c2c(=O)c3cccc(Cl)c3sc12,93.7% (inactive)

row,SMILES,growth
1,Cn1cc(-c2csc(-c3cn(CCCN4CCCCC4)c4ccccc34)n2)c2cccnc21,-65.2% (active)
2,Cc1ccc2c(c1)O/C(=C\c1ccc([N+](=O)[O-])o1)C2=O,17.2% (inactive)
3,O=C(Nc1cccc(Cl)c1)c1ccc(Cl)cc1Cl,92% (inactive)
4,CCc1ccc(-c2nc(SCC(=O)NC3CCCCC3)n[nH]2)cc1,56.3% (inactive)
5,Cc1ccc(-c2nc([P+](c3ccccc3)(c3ccccc3)c3ccccc3)c(S(=O)(=O)c3ccc(C)cc3)o2)cc1,-14.4% (active)
6,COc1nc(OC)nc(-c2cc(-c3cc(OC)c(OC)c(OC)c3)no2)n1,95.2% (inactive)
7,COc1ccc2[nH]c(C(=O)OCc3ccc4c(Cl)cc(Cl)c(O)c4n3)cc2c1,-30.4% (active)
8,CN1C(=O)/C(=C/c2ccc(C(=O)Nc3ncc(Cc4ccc(F)cc4)s3)cc2)SC1=S,37.6% (inactive)
9,CCCCCCCCCCCCOC(=N)N(C)C,91.9% (inactive)
10,CCOC(=O)CNC1=C(Cl)C(=O)N(Cc2ccc(Cl)cc2)C1=O,105% (inactive)
11,C=C1C(=O)O[C@H]2[C@H]1CC/C(Cn1cc(Cn3ccc4cc(Cl)ccc43)nn1)=C\CC[C@@]1(C)O[C@@H]21,-37.7% (active)
12,CCOC(=O)CSC(=S)SCC(=O)OCC,103% (inactive)
13,Cc1nn(CC(=O)O)c2c1C(=O)CC(C)(C)C2,100% (inactive)
14,Cc1cc(C)n(-c2nc(-c3cccs3)c(C#N)c(=O)[nH]2)n1,94.4% (inactive)
15,O=c1c2cccc3c(Nc4ccccn4)ccc(c32)c2nc3ccccc3n12,62.3% (inactive)
16,CO[C@H]1/C=C/O[C@@]2(C)Oc3c(C)c(O)c4c(O)c(c(/C=N/N5C(C)CN(Cc6ccc(C#N)cc6)CC5C)c(O)c4c3C2=O)NC(=O)/C(C)=C\C=C\[C@H](C)[C@H](O)[C@@H](C)[C@@H](O)[C@@H](C)[C@H](OC(C)=O)[C@@H]1C (stereo not given in full),-37% (active)
17,Cc1cc(-c2ccccc2)on1,89.2% (inactive)
18,CN(C)C=Nc1cc(Cl)ccc1Cl,102% (inactive)
19,Cc1c(C(C)(C)O)cn2ncnc(Oc3ccc(NC(=O)Nc4ccc(Cl)c(C(F)(F)F)c4)cc3)c12,26.6% (inactive)
20,CCCCCC(C)c1ccc(O)c(C)c1 (stereo not given),91.4% (inactive)
